Test results as given in PubChem BioAssay.
Activity calls are given as the source filed them.

Columns and labels:
[1] = system: PRMT1 (protein arginine N-methyltransferase 1); test: PRMT1 binders on small-molecule microarrays, primary screen, biochemical, small-molecule microarray, 635 nm fluorescence (AID 1088); details: small-molecule microarray binding, higher = more signal;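 further: binding of Prmt1 protein to compounds spotted on small-molecule microarray slides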
[2] = yeast growth modulation, basal conditions, primary screen, YJM789 clinical isolate, OD600, 24 h (AID 1089);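 further: growth of clinical yeast isolate S. cerevisiae YJM 789 seeded 1000 cells per well; test concentration not given here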; details: S. cerevisiae YJM789 growth, higher = more signal, called active from +8 up or from −8 down
[3] = fission yeast growth modulation, primary screen, strain 972, OD600, 24 h, no modulator (AID 1090);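 further: basal condition with compound alone and no growth modifier present; test concentration not given here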; details: S. pombe 972 growth, higher = more signal, called active from +8 up or from −8 down
[4] = S. cerevisiae growth modulation with rapamycin, primary screen, strain BY4716, OD600, 96 h (AID 1091); details: higher = more signal, called active from +8 up or from −8 down; further: test concentration not given here
[5] = target: Torsin-1A-interacting protein 2 (Homo sapiens) (UniProt Q8NFQ8); test: LULL1 binders on small-molecule microarray, primary screen, cell lysate, human LULL1 lysate, 635/667 nm fluorescence (AID 1092); details: hLULL1 lysate binding, 635 nm fluorescence, higher = more signal;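 further: probe is lysate of COS7 cells overexpressing human LULL1; score merges per-feature 667 nm fluorescence with signal-to-noise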
Chain of Torsin-1A-interacting protein 2 (Homo sapiens) (Q8NFQ8 whole entry, looked up): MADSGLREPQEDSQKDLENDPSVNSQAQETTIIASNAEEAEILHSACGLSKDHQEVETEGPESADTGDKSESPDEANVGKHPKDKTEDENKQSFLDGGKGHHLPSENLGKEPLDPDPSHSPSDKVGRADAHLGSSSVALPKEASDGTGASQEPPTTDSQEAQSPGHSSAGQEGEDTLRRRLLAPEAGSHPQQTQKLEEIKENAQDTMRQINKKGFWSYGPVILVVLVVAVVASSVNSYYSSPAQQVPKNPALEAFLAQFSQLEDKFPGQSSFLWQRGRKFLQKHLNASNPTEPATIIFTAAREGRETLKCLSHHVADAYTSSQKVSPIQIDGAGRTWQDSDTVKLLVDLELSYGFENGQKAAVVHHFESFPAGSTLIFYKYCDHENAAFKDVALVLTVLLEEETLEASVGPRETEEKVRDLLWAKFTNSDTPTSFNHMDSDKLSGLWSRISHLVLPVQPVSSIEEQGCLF

[6] = E. coli growth modulation, two-sided OD650, primary screen, E. coli filamentation project, strain DRC41, 24 h (AID 1093); details: OD650, 24 h, higher = more signal, called active from +8 up or from −8 down;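 further: MC1000 strain lacking acrAB efflux and sulA so SOS filamentation is blocked; test concentration not given here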
[7] = small-molecule microarray binders of probe aLefty2, primary screen, biochemical, biotinylated probe, 635/667 nm fluorescence (AID 1094); details: higher = more signal;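 further: score merges spot fluorescence near 667 nm with spot signal-to-noise ratio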
[8] = system: Noggin (protein binding on small-molecule microarray); test: Noggin binders on small-molecule microarray, primary screen, biochemical, 635/667 nm fluorescence (AID 1095); details: 635 nm fluorescence, higher = more signal;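 further: score merges 667 nm feature fluorescence with signal to noise over triplicate slides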
[9] = target: Neurogenic locus notch homolog protein 3 (Homo sapiens) (UniProt Q9UM47); test: NOTCH3 binders on small-molecule microarray, primary screen, biochemical, 635/667 nm fluorescence (AID 1096); details: NOTCH3 binding, 635 nm fluorescence, higher = more signal
Chain of Neurogenic locus notch homolog protein 3 (Homo sapiens) (Q9UM47 whole entry, looked up): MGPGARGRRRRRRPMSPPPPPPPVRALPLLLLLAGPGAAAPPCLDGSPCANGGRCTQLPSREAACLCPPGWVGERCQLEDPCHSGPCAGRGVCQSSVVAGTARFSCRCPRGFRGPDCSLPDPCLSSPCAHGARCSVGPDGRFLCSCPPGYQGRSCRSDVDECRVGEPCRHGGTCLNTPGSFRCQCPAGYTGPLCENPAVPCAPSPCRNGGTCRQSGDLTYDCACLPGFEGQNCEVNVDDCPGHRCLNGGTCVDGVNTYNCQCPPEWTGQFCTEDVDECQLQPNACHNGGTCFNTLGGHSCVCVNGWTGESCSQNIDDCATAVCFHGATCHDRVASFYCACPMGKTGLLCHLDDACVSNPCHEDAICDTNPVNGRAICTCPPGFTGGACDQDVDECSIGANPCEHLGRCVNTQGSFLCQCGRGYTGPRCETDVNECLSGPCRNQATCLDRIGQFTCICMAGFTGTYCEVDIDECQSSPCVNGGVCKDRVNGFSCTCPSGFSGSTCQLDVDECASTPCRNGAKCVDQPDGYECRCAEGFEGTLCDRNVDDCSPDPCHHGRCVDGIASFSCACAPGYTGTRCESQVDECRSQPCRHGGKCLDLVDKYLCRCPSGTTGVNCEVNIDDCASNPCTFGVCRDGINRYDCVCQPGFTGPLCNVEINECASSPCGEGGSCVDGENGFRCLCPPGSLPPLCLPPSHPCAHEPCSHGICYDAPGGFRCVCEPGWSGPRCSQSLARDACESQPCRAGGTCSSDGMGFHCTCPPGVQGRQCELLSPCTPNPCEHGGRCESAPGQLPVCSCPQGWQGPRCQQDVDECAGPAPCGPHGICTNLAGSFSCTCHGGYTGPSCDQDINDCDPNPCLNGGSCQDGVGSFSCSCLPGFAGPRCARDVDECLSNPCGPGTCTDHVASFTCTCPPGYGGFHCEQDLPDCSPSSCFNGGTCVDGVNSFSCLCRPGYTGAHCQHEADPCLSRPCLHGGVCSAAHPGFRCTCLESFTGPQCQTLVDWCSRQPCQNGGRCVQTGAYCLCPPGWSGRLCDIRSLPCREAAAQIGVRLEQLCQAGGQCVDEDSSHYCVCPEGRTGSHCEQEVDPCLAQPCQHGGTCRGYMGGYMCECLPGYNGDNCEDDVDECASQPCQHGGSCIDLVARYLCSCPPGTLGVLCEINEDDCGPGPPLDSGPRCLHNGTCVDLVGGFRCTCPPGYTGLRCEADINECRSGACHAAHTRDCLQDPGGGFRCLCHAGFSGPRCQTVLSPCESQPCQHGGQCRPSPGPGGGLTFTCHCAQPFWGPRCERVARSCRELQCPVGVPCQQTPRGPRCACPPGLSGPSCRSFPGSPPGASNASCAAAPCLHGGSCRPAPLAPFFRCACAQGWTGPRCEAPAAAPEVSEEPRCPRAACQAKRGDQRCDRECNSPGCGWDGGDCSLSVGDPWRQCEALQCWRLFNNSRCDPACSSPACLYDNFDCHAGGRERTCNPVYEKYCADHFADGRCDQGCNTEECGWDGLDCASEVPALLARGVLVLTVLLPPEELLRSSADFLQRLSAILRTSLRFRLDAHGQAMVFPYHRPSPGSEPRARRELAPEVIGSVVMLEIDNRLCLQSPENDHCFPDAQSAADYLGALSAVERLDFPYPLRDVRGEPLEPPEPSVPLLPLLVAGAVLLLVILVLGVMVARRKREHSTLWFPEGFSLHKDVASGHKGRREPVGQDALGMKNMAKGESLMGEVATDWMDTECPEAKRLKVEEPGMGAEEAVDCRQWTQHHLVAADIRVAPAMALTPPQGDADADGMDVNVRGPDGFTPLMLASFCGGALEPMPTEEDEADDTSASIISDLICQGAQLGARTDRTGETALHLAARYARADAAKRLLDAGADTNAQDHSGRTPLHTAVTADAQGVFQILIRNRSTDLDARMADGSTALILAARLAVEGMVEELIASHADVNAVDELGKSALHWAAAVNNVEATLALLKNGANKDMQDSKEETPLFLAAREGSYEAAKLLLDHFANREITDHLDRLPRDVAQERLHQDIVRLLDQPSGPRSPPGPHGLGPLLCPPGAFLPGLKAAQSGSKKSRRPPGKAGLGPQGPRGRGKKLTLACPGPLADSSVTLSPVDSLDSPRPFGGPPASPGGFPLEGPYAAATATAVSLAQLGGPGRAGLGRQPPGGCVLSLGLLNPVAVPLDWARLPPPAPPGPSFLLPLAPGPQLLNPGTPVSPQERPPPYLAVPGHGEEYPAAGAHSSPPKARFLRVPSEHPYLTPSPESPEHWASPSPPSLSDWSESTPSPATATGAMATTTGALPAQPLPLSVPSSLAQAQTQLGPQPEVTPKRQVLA

[10] = small-molecule microarray binders of probe aEGFR, primary screen, biochemical, biotinylated probe, 635/667 nm fluorescence (AID 1097); details: higher = more signal;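 further: probe is a biotinylated anti-EGFR antibody binding compounds printed on slides; score combines fluorescence near 667 nm and signal to noise of each spot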
[11] = system: Plasmodium falciparum Sir2 (PF13_0152, Sir2A); test: pfSir2 binders on small-molecule microarrays, primary screen, biochemical, small-molecule microarray, 635 nm fluorescence (AID 1098); details: small-molecule microarray binding, fluorescence 635 nm; higher = more signal;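 further: score merges spot fluorescence intensity with its signal-to-noise ratio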
[12] = small-molecule microarray binders of probe aDKK1, primary screen, biochemical, biotinylated probe, 635/667 nm fluorescence (AID 1099); details: higher = more signal;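 further: score merges 667nm spot fluorescence with signal to noise across triplicate slides; reference of the scale not given here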
[13] = small-molecule microarray binders of probe aCHRDL2, primary screen, biochemical, biotinylated probe, 635/667 nm fluorescence (AID 1100); details: higher = more signal
[14] = splicing luciferase reporter signal modulators, primary screen, spliceosome inhibition project, cell-based, HEK293, splice +/- reporter (AID 1101); details: luminescence, 24 h, higher = more signal, called active from +8 up or from −8 down;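 further: HEK293 cells carrying a splicing-competent luciferase reporter gene; test concentration not given here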
[15] = target: Fibroblast growth factor 10 (Homo sapiens) (UniProt O15520); test: FGF10 binders on small-molecule microarrays, primary screen, biochemical, small-molecule microarray, 635 nm fluorescence (AID 1102); details: FGF10 binding, fluorescence 635 nm, higher = more signal
Chain of Fibroblast growth factor 10 (Homo sapiens) (O15520 whole entry, looked up): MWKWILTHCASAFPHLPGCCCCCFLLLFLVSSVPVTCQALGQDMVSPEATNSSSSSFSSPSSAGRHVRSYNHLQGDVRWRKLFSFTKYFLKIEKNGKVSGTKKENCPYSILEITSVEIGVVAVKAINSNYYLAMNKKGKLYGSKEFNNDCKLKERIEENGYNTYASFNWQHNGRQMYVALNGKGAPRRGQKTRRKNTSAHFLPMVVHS

[16] = system: glycogen synthase kinase-3 (GSK3A per assay name; protocol says GSK3B); test: GSK3 binders on small-molecule microarrays, primary screen, biochemical, small-molecule microarray, 635 nm fluorescence, GSK3A (AID 1103); details: small-molecule microarray binding, fluorescence 635 nm; higher = more signal; further: the record names both GSK3A and GSK3B
[17] = target: Epidermal growth factor receptor (Homo sapiens) (UniProt P00533); test: EGFR binders on small-molecule microarrays, primary screen, biochemical, small-molecule microarray, 635 nm fluorescence (AID 1104); details: EGFR binding, higher = more signal;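 further: score merges 667 nm emission intensity with spot signal to noise over triplicate slides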
Chain of Epidermal growth factor receptor (Homo sapiens) (P00533 whole entry, looked up): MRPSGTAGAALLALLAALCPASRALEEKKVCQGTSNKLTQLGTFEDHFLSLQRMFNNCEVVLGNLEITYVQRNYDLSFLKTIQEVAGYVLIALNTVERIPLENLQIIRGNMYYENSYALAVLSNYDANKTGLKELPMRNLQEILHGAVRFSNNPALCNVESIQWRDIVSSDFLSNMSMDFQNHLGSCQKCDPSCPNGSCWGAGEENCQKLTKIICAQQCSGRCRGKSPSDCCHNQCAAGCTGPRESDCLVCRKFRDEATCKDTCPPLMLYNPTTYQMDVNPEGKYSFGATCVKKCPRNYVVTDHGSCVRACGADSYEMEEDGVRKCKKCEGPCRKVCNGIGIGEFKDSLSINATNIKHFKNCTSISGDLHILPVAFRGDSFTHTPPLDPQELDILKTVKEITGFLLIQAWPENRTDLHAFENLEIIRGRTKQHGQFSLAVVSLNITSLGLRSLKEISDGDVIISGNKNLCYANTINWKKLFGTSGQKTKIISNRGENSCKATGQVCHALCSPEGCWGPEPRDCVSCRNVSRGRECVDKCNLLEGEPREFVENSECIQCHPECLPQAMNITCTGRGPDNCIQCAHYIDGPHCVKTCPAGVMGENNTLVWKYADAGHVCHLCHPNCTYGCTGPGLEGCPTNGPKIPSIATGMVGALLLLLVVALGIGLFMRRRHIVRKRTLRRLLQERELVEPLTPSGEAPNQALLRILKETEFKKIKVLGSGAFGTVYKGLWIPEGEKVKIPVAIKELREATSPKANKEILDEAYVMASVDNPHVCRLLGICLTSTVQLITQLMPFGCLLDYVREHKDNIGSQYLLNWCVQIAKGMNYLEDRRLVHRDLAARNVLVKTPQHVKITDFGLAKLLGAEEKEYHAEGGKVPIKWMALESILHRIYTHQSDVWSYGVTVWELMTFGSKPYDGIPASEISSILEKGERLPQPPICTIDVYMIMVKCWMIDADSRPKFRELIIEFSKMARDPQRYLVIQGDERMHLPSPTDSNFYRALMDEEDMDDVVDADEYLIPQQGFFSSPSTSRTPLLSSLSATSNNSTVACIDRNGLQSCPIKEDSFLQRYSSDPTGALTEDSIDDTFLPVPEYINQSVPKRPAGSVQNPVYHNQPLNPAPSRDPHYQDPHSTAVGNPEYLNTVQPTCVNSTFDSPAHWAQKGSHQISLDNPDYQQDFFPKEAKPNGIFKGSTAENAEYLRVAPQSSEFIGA

[18] = target: Follistatin-related protein 3 (Homo sapiens) (UniProt O95633); test: FSTL3 binders on small-molecule microarrays, primary screen, biochemical, small-molecule microarray, 635 nm fluorescence (AID 1105); details: FSTL3 binding, higher = more signal;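 further: score merges emission near 667 nm and signal to noise per printed spot across three slides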
Chain of Follistatin-related protein 3 (Homo sapiens) (O95633 whole entry, looked up): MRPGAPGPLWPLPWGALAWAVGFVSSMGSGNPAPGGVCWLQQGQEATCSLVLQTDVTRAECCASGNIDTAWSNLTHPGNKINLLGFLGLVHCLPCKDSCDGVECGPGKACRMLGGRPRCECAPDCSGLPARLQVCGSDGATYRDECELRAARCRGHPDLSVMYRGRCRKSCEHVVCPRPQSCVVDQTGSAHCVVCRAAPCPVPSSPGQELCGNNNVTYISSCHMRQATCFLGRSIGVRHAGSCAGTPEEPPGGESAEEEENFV

[19] = target: Dickkopf-related protein 1 (Homo sapiens) (UniProt O94907); test: DKK1 binders on small-molecule microarrays, primary screen, biochemical, small-molecule microarray, 635 nm fluorescence scan (AID 1106); details: DKK1 binding, higher = more signal;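 further: score merges emission near 667 nm with signal to noise over three replicate slides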
Chain of Dickkopf-related protein 1 (Homo sapiens) (O94907 whole entry, looked up): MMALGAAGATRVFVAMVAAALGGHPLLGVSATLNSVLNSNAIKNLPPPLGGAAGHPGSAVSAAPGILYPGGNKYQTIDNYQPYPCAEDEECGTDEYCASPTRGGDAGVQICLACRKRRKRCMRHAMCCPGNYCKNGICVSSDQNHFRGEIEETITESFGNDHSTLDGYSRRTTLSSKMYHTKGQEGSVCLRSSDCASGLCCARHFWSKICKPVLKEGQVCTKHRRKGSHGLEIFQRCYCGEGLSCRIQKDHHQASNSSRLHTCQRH

[20] = system: Inhibin beta A chain (activin A); test: INHBA (activin A) binders on microarrays, primary screen, biochemical, small-molecule microarray, 635 nm fluorescence scan (AID 1107); details: small-molecule microarray binding, higher = more signal;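 further: mouse activin A protein probed at 4.33 µg/mL on printed slides; score merges bound-protein fluorescence near 667 nm with spot signal-to-noise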

Row | Compound | composite z-score [1] | z-score [2] | z-score [3] | z-score [4] | composite z-score [5] | z-score [6] | composite z-score [7] | composite z-score [8] | composite z-score [9] | composite z-score [10] | composite z-score [11] | composite z-score [12] | composite z-score [13] | z-score [14] | composite z-score [15] | composite z-score [16] | composite z-score [17] | composite z-score [18] | composite z-score [19] | composite z-score [20]
1 | CC(C)C[C@H](NC(=O)CCC1CC(OC(=O)NCc2cccc3ccccc23)CC2(CCCC(COC(=O)NCc3ccccc3)O2)O1)C(=O)NCC(c1ccccc1)c1ccccc1 (stereo not given in full) | 1.56 | -0.852 (inactive) | 0.333 (inactive) | -0.576 (inactive) | 1.97 | 0.94 (inactive) | -0.166 | 1.64 | 1.09 | -0.0333 | 0.683 | -0.0553 | -0.304 | 0.536 (inactive) | 1.26 | 0.91 | 0.667 | 1.12 | 0.861 | -0.156
2 | CCOC(=O)[C@H](CC(C)C)NC(=O)CCC1CC(OC(=O)NCCc2ccc(F)cc2)CC2(CCCC(COC(=O)NCC(c3ccccc3)c3ccccc3)O2)O1 (stereo not given in full) | 1.41 | -0.297 (inactive) | 0.427 (inactive) | -1.3 (inactive) | 2.59 | -0.198 (inactive) | -0.105 | 0.569 | 0.499 | -0.127 | 1.1 | 0.096 | -0.437 | 0.0587 (inactive) | 0.588 | 0.873 | 0.319 | 0.824 | 0.697 | -0.0427
3 | COC(=O)[C@@H]1CC[C@H](C)[C@@H](c2ccc(C)cc2)N1C(=O)c1ccc(C=NO[C@@H](C)c2cn([C@H](CO)Cc3ccccc3)nn2)cc1 | 1.44 | 0.76 (inactive) | 0.249 (inactive) | 1.25 (inactive) | 1.57 | 1.35 (inactive) | -0.126 | 1.19 | 1.1 | 0.24 | 1.03 | -0.0212 | -0.925 | -0.746 (inactive) | 1.09 | 1.16 | 0.797 | 1.17 | 1.22 | -0.116
4 | C#CCCCON=C1[C@H]2CCn3c(=O)n(C)c(=O)n3[C@H]2[C@H](O)[C@@H]2O[C@H]12 | -0.677 | 0.516 (inactive) | -0.377 (inactive) | 0.658 (inactive) | -0.0133 | -0.305 (inactive) | -0.132 | 1.18 | 0.891 | -0.148 | 0.325 | -0.316 | -0.548 | 0.0589 (inactive) | 0.478 | 0.832 | 0.719 | 0.938 | 0.811 | 0.213
5 | CC(C)=NOC[C@@H](C)[C@H](OCc1ccccc1)C(C)C | -0.465 | 0.682 (inactive) | -0.207 (inactive) | 0.752 (inactive) | -0.602 | 0.0184 (inactive) | -0.127 | 1.06 | -1.12 | -0.0656 | -0.229 | -0.0423 | 0.631 | -0.159 (inactive) | -0.822 | -1.06 | -0.602 | -0.664 | -0.355 | 0.927
6 | COC(=O)CC=C[C@@H](C)[C@@H](C=NOC[C@@H](O)[C@H]1O[C@@H]2OC(C)(C)O[C@@H]2[C@H]1O)NS(=O)(=O)c1ccc(C)cc1 | 0.601 | -0.684 (inactive) | -0.137 (inactive) | -0.408 (inactive) | 0.308 | 0.445 (inactive) | 0.0528 | 0.974 | 0.638 | -0.0553 | 0.698 | -0.251 | -0.614 | 0.318 (inactive) | 0.504 | 0.471 | 0.419 | 0.427 | 0.653 | -0.0684
7 | O=C1CCCC=C1C(O)CCCCBr (stereo not given) | -0.25 | -3.03 (inactive) | -20.8 (active) | -1.04 (inactive) | 1.7 | 0.518 (inactive) | 0.263 | 1.03 | 0.474 | -0.0742 | 1.09 | 0.763 | 0.653 | -0.793 (inactive) | 0.404 | -0.115 | 0.0038 | 1.18 | 0.945 | 1.26
8 | CCC(=O)[C@@]1(O)C(=O)N2C(=C3C(=O)OCC[C@@H]31)N(Cc1ccccc1)C(C)=C(C(=O)OC)[C@H]2c1ccccc1 | 0.374 | 0.725 (inactive) | -0.612 (inactive) | 0.0739 (inactive) | 0.399 | 0.568 (inactive) | -0.232 | 0.644 | 0.367 | -0.0059 | 0.413 | -0.302 | -0.624 | 0.501 (inactive) | 0.241 | 0.554 | 0.43 | 0.429 | 0.873 | -0.0748
9 | COc1ccc(O[C@H]2C=C[C@@H](c3ccccc3)O[C@@H]2COC(=O)CCC(C)=NOC[C@@H](O)[C@H]2O[C@@H]3OC(C)(C)O[C@@H]3[C@H]2O)cc1 | 1.34 | 0.671 (inactive) | 0.0839 (inactive) | -0.37 (inactive) | 1.48 | 0.875 (inactive) | -0.103 | 1.41 | 0.763 | -0.0592 | 0.933 | -0.206 | -0.633 | 0.17 (inactive) | 0.766 | 0.87 | 0.615 | 0.847 | 0.551 | 0.437
10 | CO[C@H]1COC(=O)[C@H](C)NC(=O)[C@@H](C)COC(=O)[C@H]2CCCN2C(=O)CC=C[C@H]1C | 1.08 | -0.282 (inactive) | -0.658 (inactive) | -0.571 (inactive) | -0.412 | 0.492 (inactive) | -0.138 | 0.542 | 0.358 | -0.0689 | -0.139 | -0.377 | -0.823 | -0.447 (inactive) | 0.764 | 0.945 | 0.627 | 0.736 | 1.55 | -0.252
